Laboratory results as given in PubChem BioAssay (Tox21).
Values joined by “and” are separate entries in the source; they are usually repeats but may differ in a detail not shown here. Identical values can stand only once. Results filed as inconclusive are left out. Where a structure was tested more than once in an assay, its records may differ in their call. Active and inactive are the calls of the source. Calls follow the shape of the full dose curve.

Experiments:
[1] = target: Acetylcholinesterase (Homo sapiens) (UniProt P22303); assay: Acetylcholinesterase (AChE) small molecule antagonists: colormetric cell-based qHTS assay (AID 1347395); also: nearly all actives have a fitted effect of over 30% in size
Chain of Acetylcholinesterase (Homo sapiens) (P22303 whole entry, looked up): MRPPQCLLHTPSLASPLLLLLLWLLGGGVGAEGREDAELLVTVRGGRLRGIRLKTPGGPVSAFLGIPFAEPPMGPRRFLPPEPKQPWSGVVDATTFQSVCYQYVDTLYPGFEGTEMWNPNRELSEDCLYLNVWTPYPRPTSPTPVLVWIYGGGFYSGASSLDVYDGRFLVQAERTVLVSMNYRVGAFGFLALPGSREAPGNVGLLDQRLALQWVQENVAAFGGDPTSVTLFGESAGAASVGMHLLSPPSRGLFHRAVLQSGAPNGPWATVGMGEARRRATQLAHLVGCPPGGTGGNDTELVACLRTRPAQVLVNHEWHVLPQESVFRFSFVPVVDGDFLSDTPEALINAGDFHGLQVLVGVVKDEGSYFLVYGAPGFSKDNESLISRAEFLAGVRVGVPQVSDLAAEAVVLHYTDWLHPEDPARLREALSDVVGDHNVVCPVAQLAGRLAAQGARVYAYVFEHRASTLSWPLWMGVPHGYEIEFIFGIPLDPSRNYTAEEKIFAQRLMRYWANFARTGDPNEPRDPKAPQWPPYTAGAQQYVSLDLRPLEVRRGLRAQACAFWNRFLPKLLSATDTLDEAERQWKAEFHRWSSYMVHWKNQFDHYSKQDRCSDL
Outline: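 Neuroblastoma line SH-SY5Y supplied the enzyme; cells were preincubated with compound for 30 min at 37 C and 5% CO2. Acetylthiocholine with DTNB was then added for 90 min at 37 C, and thiocholine was measured by colour.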

[2] = target: Acetylcholinesterase (Homo sapiens) (UniProt P22303); assay: Acetylcholinesterase (AChE) small molecule antagonists: enzyme-based qHTS assay (AID 1347397); conditions: Potency: AChE enzyme activity inhibition; outcome: AChE enzyme activity inhibition; also: nearly all actives have a fitted effect of over 55% in size
Outline: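 Recombinant human AChE, dispensed at 50 mU/mL, was preincubated with Tox21 10K compounds or DMSO vehicle for 30 min at room temperature. DTNB plus acetylthiocholine was then added, and thiocholine was measured colorimetrically after a further 10 min.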

[3] = target: Acetylcholinesterase (Homo sapiens) (UniProt P22303); assay: Acetylcholinesterase (AChE) small molecule antagonists: fluorescence cell-based qHTS assay (AID 1347398); conditions: Potency: AChE activity; outcome: AChE activity; also: nearly all actives have a fitted effect of over 50% in size
Outline: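 Human SH-SY5Y cells were plated overnight at 37 C, exposed to compound for 30 min at 37 C, 5% CO2, then given acetylthiocholine plus Thiolite Green for 40 min at room temperature; thiocholine fluorescence (Ex/Em 490/520 nm) reports endogenous AChE activity.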

[4] = target: Acetylcholinesterase (Homo sapiens) (UniProt P22303); assay: Acetylcholinesterase (AChE) small molecule antagonists: enzyme-based qHTS assay with human liver microsomes (AID 1347399); conditions: Potency: qHTS inhibition; outcome: qHTS inhibition; also: nearly all actives have a fitted effect of over 60% in size
Outline: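 Recombinant human AChE (50 mU/mL in the enzyme mix) and human liver microsomes (0.25 mg/mL final) were preincubated with compound and NADPH (0.25 mg/mL final) for 30 min at 37 C. Acetylthiocholine/DTNB was then added; thiocholine was read colorimetrically after 10 min at room temperature.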
% is scaled to controls: 0 for no effect and ±100 for the full control effect; potency is read from the fitted curve at half-maximal effect.

CC(CO)Oc1ccccc1 (stereo not given)
inactive: Potency [1] | Potency [2] | Potency [3] | Potency [4]

COc1ccc(O)cc1
inactive: Potency [1] | Potency [2] | Potency [3] | Potency [4]

O=C(O)CCCC[P+](c1ccccc1)(c1ccccc1)c1ccccc1
inactive: Potency [1] | Potency [2] | Potency [3] | Potency [4]

CC1=CC(=O)/C(=C(/C)O)C(=O)O1
inactive: Potency [1] | Potency [2] | Potency [3] | Potency [4]

CCCCCCCCC=O
inactive: Potency [1] | Potency [2] | Potency [3] | Potency [4]

CCCCC(C)C(=O)O (stereo not given)
inactive: Potency [1] | Potency [2] | Potency [3] | Potency [4]

C[CH2][Ge]([Cl])([CH2]C)[CH2]C
inactive: Potency [1] | Potency [2] | Potency [3] | Potency [4]

CCCC(=O)C(C)=O
inactive: Potency [1] | Potency [2] | Potency [3] | Potency [4]

CCCCCCCCOc1ccccc1C(=O)Nc1ccc(C(=O)OCC[N+](C)(CC)CC)cc1
inactive: Potency [4]
active: Potency [1] 24.5 µM | Potency [2] 38.9 µM | Potency [3] 12.3 µM

CCCCN(C)C
inactive: Potency [1] | Potency [2] | Potency [3] | Potency [4]

CN(C)CCCNCCCN(C)C
inactive: Potency [1] | Potency [2] | Potency [3] | Potency [4]

CC(C)N1C(=O)c2ccccc2C1=O
inactive: Potency [1] | Potency [2] | Potency [3] | Potency [4]

O=C(O)CC(O)C(=O)O (stereo not given)
inactive: Potency [1] | Potency [2] | Potency [3] | Potency [4]

[O]=[Bi]
inactive: activity, negative = inhibition [1] 1.07% [at 10.5 µM] | activity change, negative = inhibition [2] 2.59% [at 10.5 µM] | activity change, negative = inhibition [3] 3.63% [at 10.5 µM] | activity change, negative = inhibition [4] -4.69% [at 10.5 µM]

CCCN(CCC)C(=O)SCC
inactive: Potency [1] | Potency [2] | Potency [3] | Potency [4]

Nc1nc2ccc(OC(F)(F)F)cc2s1
inactive: Potency [1] | Potency [2] | Potency [3] | Potency [4]

NC(=O)N/N=C/c1ccc([N+](=O)[O-])o1
inactive: Potency [1] | Potency [2] | Potency [3] | Potency [4]

CCC(=O)OC/C=C/c1ccccc1
inactive: Potency [1] | Potency [2] | Potency [3] | Potency [4]

C[Si](C)(CCCN)O[Si](C)(C)CCCN
inactive: Potency [1] | Potency [2] | Potency [3] | Potency [4]

COC(C)(C)CCO
inactive: Potency [1] | Potency [2] | Potency [3] | Potency [4]

CCOC(=O)C(=O)CCCCCCl
inactive: Potency [1] | Potency [2] | Potency [3] | Potency [4]

Nc1[nH]c(=O)ncc1F
inactive: Potency [1] | Potency [2] | Potency [3] | Potency [4]

O=C(Nc1ccccc1SSc1ccccc1NC(=O)c1ccccc1)c1ccccc1
inactive: Potency [1] | Potency [2] | Potency [3] | Potency [4]

COc1ccc(CCO)cc1
inactive: Potency [1] | Potency [2] | Potency [3] | Potency [4]

C=C[Si](OC(C)=O)(OC(C)=O)OC(C)=O
inactive: Potency [1] | Potency [2] | Potency [3] | Potency [4]

Cc1cc(C(=O)O)ccc1[N+](=O)[O-]
inactive: Potency [1] | Potency [2] | Potency [3] | Potency [4]

O=C(O)CN(CCCN(CC(=O)O)CC(=O)O)CC(=O)O
inactive: activity, negative = inhibition [1] 0.786% [at 23.6 µM] | activity change, negative = inhibition [2] 4.89% [at 23.6 µM] | activity change, negative = inhibition [3] 3.08% [at 23.8 µM] | activity change, negative = inhibition [4] 1.21% [at 23.6 µM]

CC(N)CN (stereo not given)
inactive: Potency [1] | Potency [2] | Potency [3] | Potency [4]

CC(C)OC(=O)C(O)(CC(=O)O)CC(=O)O
inactive: Potency [1] | Potency [2] | Potency [3] | Potency [4]

c1ccc(SSc2ccccc2)cc1
inactive: Potency [1] | Potency [2] | Potency [3] | Potency [4]

Cc1cccc(O)c1
inactive: Potency [1] | Potency [2] | Potency [3] | Potency [4]

CN(c1nccc(=O)[nH]1)C1CCN(c2nc3ccccc3n2Cc2ccc(F)cc2)CC1
inactive: Potency [1] | Potency [2] | Potency [3] | Potency [4]

CC(=O)NCCCCCC(=O)O
inactive: Potency [1] | Potency [2] | Potency [3] | Potency [4]

CC(C)NC(=O)c1ccccc1N
inactive: Potency [1] | Potency [2] | Potency [3] | Potency [4]

CC(C)CNCC(C)C
inactive: Potency [1] | Potency [2] | Potency [3] | Potency [4]

NC(N)=Nc1nc(CSCC/C(N)=N/S(N)(=O)=O)cs1
inactive: Potency [1] | Potency [2] | Potency [3] | Potency [4]

CC(C)(c1cc(Br)c(O)c(Br)c1)c1cc(Br)c(O)c(Br)c1
active: Potency [2] 39.8 µM and 70.8 µM and 67.2 µM
inactive: Potency [1] | Potency [3] | Potency [4]

COc1ccc(CN(CCN(C)C)c2ccccn2)cc1
inactive: Potency [1] | Potency [2] | Potency [3] | Potency [4]

C[Si](C)(C)N[Si](C)(C)C
inactive: Potency [1]
1.98 µM (active) and inactive: Potency [3]
3.96 µM (active) and inactive: Potency [2]
19.8 µM (active) and inactive: Potency [4]

O=c1cccc[nH]1
inactive: Potency [1] | Potency [2] | Potency [3] | Potency [4]

O=C(O)CCCCCCCCC(=O)O
inactive: Potency [1] | Potency [2] | Potency [3] | Potency [4]

O=C(Cl)c1cc(Cl)cc(Cl)c1
inactive: Potency [1] | Potency [2] | Potency [3] | Potency [4]

Cc1c(N)cccc1C(F)(F)F
inactive: Potency [1] | Potency [2] | Potency [3] | Potency [4]

CCCCCCCCCCCCCCCCCCOCCO
inactive: activity, negative = inhibition [1] 0.0969% [at 23.6 µM] | activity change, negative = inhibition [2] 1.34% [at 23.6 µM] | activity change, negative = inhibition [3] -1.79% [at 23.8 µM] | activity change, negative = inhibition [4] 0.112% [at 23.6 µM]

CC(C)OC(C)C
inactive: Potency [1] | Potency [2] | Potency [3] | Potency [4]

O=c1[nH]c(=O)c2cn[nH]c2[nH]1
inactive: Potency [1] | Potency [2] | Potency [3] | Potency [4]

COc1cc(C=O)ccc1OC(=O)C(C)C
inactive: Potency [1] | Potency [2] | Potency [3] | Potency [4]

CCOC(=O)NNc1nncc2ccccc12
inactive: Potency [1] | Potency [2] | Potency [3] | Potency [4]

CCCCC(CC)CO (stereo not given)
inactive: Potency [1] | Potency [2] | Potency [3] | Potency [4]

O=C1C(c2[nH]c3ccccc3c2O)=Nc2ccccc21
inactive: Potency [1] | Potency [2] | Potency [3] | Potency [4]

CCCCN(CCO)CCCC
inactive: Potency [1] | Potency [2] | Potency [3] | Potency [4]

CCCCCCOC(C)=O
inactive: Potency [1] | Potency [2] | Potency [3] | Potency [4]

CC1CCCNC1 (stereo not given)
inactive: Potency [1] | Potency [2] | Potency [3] | Potency [4]

CCCCCCCCCCCC(=O)OC
inactive: Potency [1] | Potency [2] | Potency [3] | Potency [4]

Cc1cc(=O)[nH]c(=S)[nH]1
inactive: Potency [1] | Potency [2] | Potency [3] | Potency [4]

CC1CC(O)CC(C)(C)C1 (stereo not given)
inactive: Potency [1] | Potency [2] | Potency [3] | Potency [4]

CCCC(=O)O[C@]1(C(=O)CC)CC[C@H]2[C@@H]3CCC4=CC(=O)CC[C@]4(C)[C@H]3[C@@H](O)C[C@@]21C
inactive: Potency [1] | Potency [2] | Potency [3] | Potency [4]

Cc1ccc(Nc2c(F)cccc2Cl)c(CC(=O)O)c1
inactive: Potency [1] | Potency [2] | Potency [3] | Potency [4]

CCCCCCn1c(=O)c2c(ncn2C)n(C)c1=O
inactive: Potency [1] | Potency [2] | Potency [3] | Potency [4]

CC(C)NCC(O)COc1ccc(COCCOC(C)C)cc1 (stereo not given)
inactive: Potency [1] | Potency [2] | Potency [3] | Potency [4]
